# High-throughput results as filed in PubChem.
# In the library only some 7.9% were active in any assay of this set; here they are far more common.
# KB-3-1 cytotox = KB-3-1 parental cell cytotoxicity. Potency, µM (titrated, usually from 46.1 µM), actives largely listed as cytotoxic. AID 1347075. hit rate 1.4% among 400,000. KB-3-1 viability, CellTiter-Glo ATP luminescence, 72 h; note: % is set by controls: 0 for no effect and ±100 for the full control effect; nearly all actives have a fitted effect of over 60% in size
#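 Using CellTiter-Glo luminescence, growth of non-resistant KB-3-1 adenocarcinoma cells is assessed 72 h after pin-tool compound addition at 37 °C. Normalized responses across the concentration series yield fitted curves.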
# HT1080 IDH1KD tx = HT-1080 IDH1 knockdown cell toxicity (counter line); HT-1080 IDH1 knockdown viability, ATP luminescence, 48 h; Potency, µM (titrated, usually from 46.1 µM), for the others: top-dose activity, negative = toxicity, hits mostly cytotoxic; hit rate 2% among 360,000;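 note: 0% = DMSO wells and -100% = cell-free medium wells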
#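 HT-1080-IDH1KD cells (IDH1 knocked down), 750/well in RPMI with 5% FBS, treated with compound 48 h at 37 degrees C. Viability by CellTiter-Glo luminescence, normalised to DMSO and no-cell wells; concentration-response curves classed.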
# SW480 rereplic = induces DNA re-replication in SW480 colon adenocarcinoma cells; SW480 DNA re-replication, Hoechst DNA content imaging, 48 h; AID 624297; Potency, µM (series often up to 46.1 µM), without a hit: at the top dose re-replication activation, most hits filed as activators; hit rate 1.8% among 340,000; note: % of control where 0% means no effect; nearly all actives have a fitted effect of over 55% in size
#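 250 cells/well; 23 nL cpd via pin tool; 48 hr, 37 C, 5% CO2; Hoechst 40 min; imager read of total nuclear intensity, ex 405/em 500-530 nm.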
# HT1080-NT tox = kills 2HG-producing HT-1080-NT fibrosarcoma cells | HT-1080-NT fibrosarcoma viability, CellTiter-Glo ATP luminescence, 48 h | Potency, µM (series often up to 46.1 µM), for the others: at the highest dose activity, negative = less viability, actives largely listed as cytotoxic | hit rate 1.6% among 360,000 | AID 686970;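 note: NT is the 2HG producing partner of a matched IDH1 knockdown line; 0% = DMSO-treated cells and -100% = media-only wells without cells; nearly all actives have a fitted effect of over 55% in size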
#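 Compounds were tested in concentration-response format on HT-1080-NT cells for 48 hours at 37 degrees C. Cell viability came from CellTiter-Glo luminescence; curves were classified by r2, response magnitude and activity.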
# KB-V1 MDR tox = kills drug-selected multidrug resistant KB-V1 cells; KB-V1 MDR cells viability, CellTiter-Glo, 72 h; Potency, µM (titrated, usually from 46.1 µM), most hits filed as cytotoxic; hit rate 3.4% among 400,000; AID 1347076; note: % is set by controls: 0 for no effect and ±100 for the full control effect; nearly all actives have a fitted effect of over 60% in size
#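 Potencies derive from concentration-effect curves fitted to normalized luminescence (CellTiter-Glo) of KB-V1 cells treated for 72 h at 37 degrees C in phenol-red-free DMEM containing 10% FBS.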
# MCF10A rerep = inducers of DNA re-replication in MCF 10A breast cells; MCF 10A DNA re-replication, Hoechst nuclear intensity, 48 h; Potency, µM (highest dose often 46.1 µM), for the others: top-dose activity, positive = re-replication, hits mostly activators; hit rate 2.9% among 350,000; note: % of control where 0% means no effect; nearly all actives have a fitted effect of over 50% in size
# * hit, by the source's call; i = inactive; ? = inconclusive; . = no result given; [ ] = remark or other dose. Calls come from the whole dose curve; as a rule, active = well fitted curve in the direction sought with a large enough effect; inconclusive = small, poorly fitted or top-dose-only effect, or another doubt; inactive = no such curve, though single readings can be large; an effect the other way counts as inactive or inconclusive. Potency is the fitted concentration of half-maximal effect.
SMILES,KB-3-1 cytotox,HT1080 IDH1KD tx,SW480 rereplic,HT1080-NT tox,KB-V1 MDR tox,MCF10A rerep
O=C(NCCCN1CCN(c2ccc(F)cc2)CC1)c1cc2c(Cl)nc3ccccc3c2s1,i,.,.,.,i,.
COc1ccc2c(c1)CCC1=C2NC(=S)NC1c1ccc(N(C)C)cc1 (centres undefined),?,-24.2%,12.5%,0.8%,?,20.6µM*
C=C1[C@@H](CCO)N(S(=O)(=O)C(C)(C)C)C[C@@H]1C,i,6.9%,-1.2%,6.5%,i,7.0%
CCCNCC(=O)Nc1cccc(S(=O)(=O)NC2=NCCCCC2)c1,i,17.5%,1.8%,-2.1%,i,0.2%
CCOc1ccc(C(=O)N/N=C(\c2ccccc2)c2ccccn2)cc1,?,2.31µM*,8.2µM*,?,i,28.4%
COc1cc(CNCCSc2nnnn2C)ccc1OCc1ccc(C)cc1,i,.,.,.,i,.
COc1ccc(/C=C2\CCC/C(=C\C=N\N(C)C)C2=O)cc1,i,-25.2%,-22.0%,-23.8%,?,8.2µM*
CC(OC(=O)c1cc(Br)ccc1O)C(=O)Nc1ccc(S(=O)(=O)N2CCCC2)cc1 (centres undefined),?,?,?,?,23.1µM*,?
CN(C)c1nc2ccccc2c(N)c1-c1ccccc1,i,?,3.1%,?,?,?
CCCCOC(=O)/C=C/c1ccc(OC(=O)OC)c(OC(=O)OC)c1,?,?,?,-27.0%,i,14.6µM*
CCOC(=O)c1cccc(NC(=O)C2CCN(S(=O)(=O)c3ccc4c(c3)oc(=O)n4C)CC2)c1,i,.,.,.,i,.
CCC(C)n1c(=N)c(S(=O)(=O)c2ccccc2)cc2c(=O)n3ccccc3nc21 (centres undefined),i,.,.,.,?,.
CCCCNc1c(-c2ccc(OC)c(SC3CCCCC3)c2)nc2ccc(Cl)cn12,i,-3.4%,11.4%,10.0%,i,20.6µM*
Cc1ccc(C)c(NC(=O)COc2cccc3c2CCN(Cc2ccccc2)C3=O)c1,i,-0.9%,4.1%,1.0%,i,4.3%
CCc1nnc(NC(=O)C2Cc3ccccc3CN2S(=O)(=O)c2c(C)c(C)cc(C)c2C)s1 (centres undefined),i,?,14.4%,4.5%,10.3µM*,?
Cc1ccccc1NS(=O)(=O)c1ccc(C(=O)NCC(c2ccccc2)N(C)C)cc1 (centres undefined),i,-25.6%,-20.0%,0.1%,?,?
CC1(c2ccc3ccccc3c2)NC(=O)N(CC(=O)N2CCN(Cc3ccccc3)CC2)C1=O (centres undefined),?,-17.5%,?,5.8µM*,i,?
CSc1nc(-c2ccc(N(C)C)cc2)c(C#N)c(=O)n1C,i,-0.9%,7.31µM*,3.3%,i,11.6µM*
CC(=O)N/N=C/c1cc([N+](=O)[O-])ccc1OCCOc1ccccc1,i,-2.6%,20.6µM*,-10.3%,i,3.6%
CCOc1ccc2nc(NC(=O)CSc3nc(SC)ns3)sc2c1,i,5.8%,9.2%,11.3%,23.1µM*,10.2%
COc1ccc(CNC(=O)c2ccc(-c3nc(CSc4ccccc4)c(C)o3)cc2)cc1,i,.,.,.,i,.
Cc1cc(C)cc(C(=O)NCC(=O)OCC(=O)N2CCCC2)c1,i,-1.6%,.,8.4%,i,.
CN(C)/C=C1/OC(=O)C(C#N)=C1c1ccc(Cl)cc1,i,13.9%,?,-1.9%,i,18.4µM*
CCOc1ccccc1NC(=O)Cn1c(=O)n(CC(=O)NCc2ccccc2Cl)c(=O)c2sccc21,i,.,.,.,i,.
COc1ccc(Cl)cc1NC(=O)Cn1c(=O)n(Cc2ccc(F)cc2)c(=O)c2cccnc21,i,.,.,.,i,.
SMILES,KB-3-1 cytotox,HT1080 IDH1KD tx,SW480 rereplic,HT1080-NT tox,KB-V1 MDR tox,MCF10A rerep
CCCCCCSc1ccc(-c2nc3ccccn3c2NCCCC)cc1,i,3.9%,0.4%,2.3%,?,?
COc1ccccc1N(C)S(=O)(=O)c1ccc(C(=O)N(C)Cc2ccc(Cl)s2)cc1,.,-11.8%,2.6%,-9.5%,.,25.9µM*
Cc1ccc(S(=O)(=O)Nc2ccc(-c3csc(-c4ccccc4)n3)cc2)cc1,i,-16.2%,?,-12.1%,?,11.6µM*
Cc1cc(=O)n2c(C(=O)Nc3ccc(Br)cc3)c(C(=O)Nc3ccccc3)sc2n1,i,.,.,.,i,.
O=C1/C(=C/c2cccnc2)CC/C1=C\c1cccnc1,?,-9.3%,5.0%,-21.2%,i,?
C=CCSc1nc2ccccc2n1C(=O)/C=C/c1ccc(OC)c(OC)c1,?,2.51µM*,?,?,i,4.11µM*
CCS(=O)(=O)N1Cc2ccccc2CC1C(=O)Nc1nnc(SCc2ccc(F)cc2)s1 (centres undefined),i,-11.5%,?,-15.7%,4.11µM*,?
O=C(CCCCCn1c(=S)[nH]c2ccc(N3CCOCC3)cc2c1=O)NCc1cccc(Cl)c1,i,-10.0%,?,2.7%,i,16.4µM*
COc1cc(Br)c(CN2C(=O)NC3(CCCCCC3)C2=O)cc1OC,i,-1.8%,12.4%,0.3%,6.51µM*,-0.4%
CSCCC(NS(=O)(=O)c1ccc2c(c1)oc(=O)n2C)C(=O)Nc1ccc(Cl)cc1 (centres undefined),i,.,.,.,?,.
CC(C)N(C(=O)[C@H]1C[C@H](CC(=O)NCCCN(C)C)C(=O)N2CCc3c([nH]c4ccc(Cl)cc34)[C@]12C)C(C)C,i,?,18.4µM*,-20.1%,i,?
CCCCCc1c(-c2cccc(Cl)c2)ncn1CCc1ccccc1OC,i,-14.6%,.,-17.7%,?,.
Cc1ccc(S(=O)(=O)CC(=O)Nc2ccc(S(=O)(=O)Nc3ccccn3)cc2)cc1,i,-2.7%,-50.1%,4.5%,i,1.46µM*
O=C(NNC(=O)c1ccccn1)c1ccc(OC(F)F)cc1,?,20.6µM*,?,?,?,-0.8%
Cc1cccn2c(=O)c3cc(S(=O)(=O)c4ccccc4)c(=N)n(Cc4ccc(F)cc4)c3nc12,i,14.7%,?,-0.4%,i,?
Cc1ccc(Cn2c(C)c(CNCC(C)c3ccccc3)c(C(=O)O)c2C)cc1 (centres undefined),i,.,.,.,?,.
NCCCN(Cc1ccc(Cl)cc1)c1ccc(Br)cn1,.,11.2µM*,.,?,.,.
CN(C)S(=O)(=O)c1ccc(C(=O)Nc2nc(-c3ccccc3)c(C(=O)c3ccccc3)s2)cc1,i,-4.1%,-1.3%,10.1%,16.4µM*,19.1%
COc1cc(OC)cc(C2=Cc3ccccc3C(CC(C)=O)N2c2ccc(C#CC3(N)CCCCC3)cc2)c1 (centres undefined),?,13µM*,.,14.6µM*,?,.
CCc1nnc2c(N3CCN(c4cc(Cl)ccc4C)CC3)nc3ccccc3n12,i,.,.,.,?,.
COc1ccc(-c2noc(CN(C(C)C)S(=O)(=O)c3ccc(Br)cc3)n2)cc1,i,.,.,.,i,.
